# Many of the other results were omitted from the sample, so hits are more common in it than they were.
# LmPK inh: qHTS Assay for Inhibitors of Leishmania Mexicana Pyruvate Kinase (LmPK). Q27686. purified LmPK, Kinase-Glo ATP luminescence, 1 h. Potency, µM (series often up to 57.5 µM), for the others: at the top dose activity change, negative = inhibition, hits mostly inhibitors. 0.37% of 290,000 active. AID 1721, 2009; note: potency is the fitted concentration of half-maximal effect; % is set by controls: 0 for no effect and ±100 for the full control effect
# Target sequence (Q27686 whole entry, looked up): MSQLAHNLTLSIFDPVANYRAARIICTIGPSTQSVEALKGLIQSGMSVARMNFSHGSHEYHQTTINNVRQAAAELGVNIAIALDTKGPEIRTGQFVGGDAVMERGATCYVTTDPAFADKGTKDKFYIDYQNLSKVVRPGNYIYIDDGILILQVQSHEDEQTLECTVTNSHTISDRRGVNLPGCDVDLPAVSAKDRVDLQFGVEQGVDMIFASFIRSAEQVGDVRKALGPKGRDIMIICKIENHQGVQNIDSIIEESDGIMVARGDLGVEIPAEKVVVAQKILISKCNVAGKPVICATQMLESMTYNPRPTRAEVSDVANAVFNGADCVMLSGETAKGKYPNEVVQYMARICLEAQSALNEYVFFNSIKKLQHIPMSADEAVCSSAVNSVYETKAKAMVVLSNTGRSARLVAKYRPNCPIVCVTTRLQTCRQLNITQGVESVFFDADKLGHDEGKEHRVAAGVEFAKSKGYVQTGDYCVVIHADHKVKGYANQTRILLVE
#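 0.1 nM LmPK, 0.5 mM PEP, 0.1 mM ADP; 50 mM imidazole pH 7.2, 7 mM MgCl2, 50 mM KCl; 1 h RT. Kinase-Glo luminescence readout, normalized to no-enzyme (full inhibition) and uninhibited wells.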
# Sm TGR block: qHTS Assay for the Inhibitors of Schistosoma Mansoni Peroxiredoxins. AID 485364, 2010. Potency, µM (highest dose often 114 µM), inactives show at the top dose activity change, negative = inhibition, most hits filed as inhibitors. purified TGR, DTNB reduction, TNB absorbance 405 nm. Schistosoma mansoni thioredoxin glutathione reductase (TGR), Q962Y6. 3% of 360,000 active; note: potency is the fitted concentration of half-maximal effect; % is set by controls: 0 for no effect and ±100 for the full control effect; nearly all actives have a fitted effect of over 60% in size
#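 TGR 20 nM + NADPH 100 uM (dispensed conc.), cpd preinc 15 min RT; start with NADPH (500 uM addition) then DTNB (15 mM addition). Kinetic TNB absorbance, 405 nm filter. Four-parameter Hill fit across titration.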
# Tb PYK inh: qHTS of Trypanosoma Brucei Inhibitors; Potency, µM (top dose mostly 76.8 µM), for the others: top-dose activity, negative = inhibition, hits mostly inhibitors; pyruvate kinase (Trypanosoma brucei), Q57TT1; 0.12% of 410,000 active; TbPYK enzyme, Kinase-Glo Plus ATP luminescence, 45 min; AID 624173, 2012; note: potency is the fitted concentration of half-maximal effect; % is set by controls: 0 for no effect and ±100 for the full control effect; nearly all actives have a fitted effect of over 50% in size
#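 Screened from lowest to highest concentration, compounds were pinned into TbPYK/substrate mixtures, and ADP (130 uM final) was added. Plates sat at room temperature for 45 min prior to Kinase-Glo Plus detection by luminescence.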
# Giardia FBPA inh: qHTS Assay for Inhibitors of Fructose-1,6-bisphosphate Aldolase from Giardia Lamblia. Potency, µM (top dose mostly 59.6 µM), without a hit: at the highest dose activity, negative = inhibition, actives largely listed as inhibitors. A8B2U2. purified Giardia FBPA. 0.71% of 290,000 active; note: potency is the fitted concentration of half-maximal effect; % is set by controls: 0 for no effect and ±100 for the full control effect; nearly all actives have a fitted effect of over 55% in size
#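 Giardia FBPA (40 nM reagent) was preincubated 10 min at RT with compound (up to 57.5 uM final), then substrate plus GAPDH/TPI/NAD/arsenate coupling system with diaphorase/resazurin was added; resorufin fluorescence (525/598 nm) was read after 20 min.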
# Cycloheximide cs: Cycloheximide Counterscreen for Small Molecule Inhibitors of Shiga Toxin. cell reporter, cycloheximide protein synthesis inhibition counterscreen. max response, %. 12% of 300,000 active. AID 2314, 2010; in the data active = max response mostly above about 13%, no sharp cut-off; inactive = mostly below about 14%; note: read at 38.3 µM for the half of the compounds with a filed dose; 0% is about no effect
# Shiga inhibitor: A qHTS for Small Molecule Inhibitors of Shiga Toxin; 9.2% of 290,000 active; Vero cells, Shiga toxin protein synthesis inhibition reporter; inhibition, % at 38.7 µM; AID 2315, 2010; in the data active = inhibition mostly above about 28%, no sharp cut-off; inactive = mostly below about 43%; note: 0% is about no effect
# An asterisk follows results filed as active; ? = inconclusive; . = no result given; + = active, no number; [ ] = remark or other dose. Unless noted, calls come from the whole dose curve; as a rule, active = well fitted curve in the direction sought with a large enough effect; inconclusive = small, poorly fitted or top-dose-only effect, or another doubt; inactive = no such curve, though single readings can be large; an effect the other way counts as inactive or inconclusive.
SMILES,LmPK inh,Sm TGR block,Tb PYK inh,Giardia FBPA inh,Cycloheximide cs,Shiga inhibitor
O=C(CCS(=O)(=O)c1ccccc1)N1CCN(c2ccccc2)CC1,0.0%,-3.6%,-5.5%,.,40.1*,84.5*
CCOC(=O)c1sc(NN=C(C(=O)OC)C(=O)OC)c(C(=O)OCC)c1C,-15.9%,5.7%,-9.2%,5.5%,6.6,31.9*
CNC(=S)Nc1ccc(Cc2ccncc2)cc1,-2.0%,39.8µM*,-2.9%,-0.4%,4.4,-6.6
COC(=O)c1cc(NC(=O)c2cccs2)ccc1N1CCOCC1,-15.0%,0.0%[57.1 µM],2.0%,0.7%,1.6,-14.8
COc1ccc(C)cc1NC(=O)C1CCCN(S(=O)(=O)c2ccc3c(c2)CCCN3C(C)=O)C1 (stereo not drawn),7.0%,3.3%,-7.8%,14.7%,-1.6,-15.1
CCOC(=O)c1ccccc1NC(=O)Cc1ccc(S(=O)(=O)N2CCCC2)s1,.,.,0.8%,.,.,.
CCN(CC)CCN=Cc1c(O)n(Cc2ccco2)c(=O)[nH]c1=O,2.1%,-24.1%,-2.2%,3.4%,-2.7,-3.9
CN1CCN(CC(=O)N(C)c2nc(-c3ccccc3)cs2)CC1,1.2%,-3.0%,-1.0%,9.8%,60.6*,60.4*
O=C(Nc1ccccc1)c1ccc(-c2ccc(Br)cc2)o1,0.1%,-9.4%,6.8%,-5.6%,37.8*,53.9*
CCN(CC)C(=O)c1sc(NC(=O)c2nc3ncccn3n2)c(C(=O)OC)c1C,.,-1.0%,-15.5%,.,.,.
Cc1cccc(C(=O)NC2CCN(C(=O)Nc3ccc(F)cc3)CC2)c1,-3.5%,39.8µM*,-9.2%,8.0%,-2.4,-2.4
CC1(C)COC(c2coc3ccccc3c2=O)OC1,-10.4%,?,-1.6%,0.8%,45.8*,87.3*
O=C(NCc1cccs1)c1ccc([N+](=O)[O-])cc1,-1.7%,-14.0%,-9.0%,-0.2%,9.6,-12.2
O=C(/C(N=Nc1cccc([N+](=O)[O-])c1)=C(/O)c1ccc(Br)cc1)C(F)(F)F,7.3%,12.0%,.,5.9%,21.6*,85.7*
O=C(NC1CCCC1)c1c[nH]c2ccc(S(=O)(=O)Nc3cccc(C(F)(F)F)c3)cc2c1=O,.,-0.3%,4.8%,.,.,.
COc1cc(/C=C/c2nc3ccccc3c(=O)[nH]2)ccc1O,.,.,-8.9%,.,.,.
Cc1ccc(Cc2nc(-c3ccccn3)no2)cc1,-6.8%,8.8%,3.1%,4.4%,40.5*,68.8*
c1ccc(CCNc2ccc3nncn3n2)cc1,-3.0%,-3.8%,-1.0%,1.3%,10.6,-7.6
O=C(Nc1ccccc1)OCCCc1ccccc1,4.6%,10.7%,-11.5%,-8.6%,50.1*,133.1*
O=C(NCCc1nc2ccccc2n1Cc1ccc(F)cc1)c1ccco1,.,1.5%,9.3%,.,.,.
N/C(=N\OC(=O)Cc1cccs1)c1ccc([N+](=O)[O-])cc1,0.9%,-31.4%,3.1%,3.7%,31.2*,+
NC(=O)c1ccc(C(=O)N/N=C(/Cc2ccccc2)c2ccccc2)cc1,-0.4%,-3.8%,8.7%,-5.6%,25.9*,22.3
COC(=O)c1c(-c2ccc(Cl)cc2)noc1N1CCN(c2ccc(OC)cc2)CC1,.,1.2%,-8.2%,.,.,.
O=C(CNC(=O)c1cccc(F)c1)OCC(=O)N1CCCCC1,1.4%,-16.8%,-2.2%,3.9%,34.9*,51.1*
O=C1c2ccccc2C(=O)N1Cc1nc(-c2ccccn2)no1,0.8%,12.2%,-1.8%,3.7%,45.6*,46.8*
SMILES,LmPK inh,Sm TGR block,Tb PYK inh,Giardia FBPA inh,Cycloheximide cs,Shiga inhibitor
CCCSc1nnc(-c2ccccc2N)c(=O)[nH]1,-3.1%,49.0%,-0.5%,6.1%,30.6,93.2*
CCCCOC(=O)c1cccc(NC(=O)/C=C/c2ccccc2Cl)c1,.,-1.0%,-3.4%,.,.,.
CCCCC/C=C\C/C=C\C/C=C\C/C=C\CCCC(=O)N[C@H](C)CO,.,.,.,-0.5%,3.9,26.7
CC1(C)SC2C(NC(=O)C(c3ccccc3)S(=O)(=O)O)C(=O)N2C1C(=O)O (stereo not drawn),.,.,-14.4%,.,.,.
CCOc1cccc(C(=O)NC(=S)Nc2ccc3c(c2)OCCO3)c1,-2.3%,?,0.9%,-13.1%,61.4*,113.5*
COC(=O)c1cccc(NC(=O)CC2C(=O)NCCN2C(=O)Nc2cc(C)cc(C)c2)c1 (stereo not drawn),-1.6%,?,-0.6%,.,-1.5,-2.8
CC(=O)NCCC1CCCCN1C(=O)c1cc(COc2cc(C)ccc2C)on1 (stereo not drawn),-0.6%,-11.2%,0.0%,.,44.7*,101.2*
O=C(Nc1nc2c(Cl)c(Cl)ccc2s1)C1CC1,0.4%,-5.4%,-0.7%,-5.0%,25.2*,27.6*
Cc1ccc(N2CCN(C(=O)C3CCC(CNS(=O)(=O)c4ccc(Br)s4)CC3)CC2C)cc1 (stereo not drawn),.,7.0%,-6.4%,.,.,.
C=CCn1c(C)cc(C(=O)CSc2n[nH]c(N)n2)c1C,-2.8%,-35.6%,-24.5%,-7.8%,27.5*,98.5
CCCOc1ccc(C(=O)c2nc3c(n2O)CCCC3)cc1,-7.4%,10.7%,.,3.9%,27.3,49.9*
CCOc1ccccc1NC(=O)N1CCC(NC(=O)c2cccc(C)c2)CC1,-4.2%,25.1µM*,-1.5%,18.7%,-1.0,5.9
COc1ccc(-c2noc(CN(C(=O)c3ccc(OC(C)=O)cc3)C(C)C)n2)cc1OC,6.6%,0.2%,-1.0%,8.5%,-1.3,14.6
Cc1nc(-c2coc3cc(O)c(C)cc3c2=O)cs1,7.08µM*,-12.8%,-9.3%,-6.3%,21.3*,39.4
CCCn1cc(S(=O)(=O)c2ccc(OC)cc2)c(=O)c2cc(F)c(N3CCCCCC3)cc21,.,40.1%,-7.3%,.,.,.
O=C(NCc1cccnc1)c1ccccc1NS(=O)(=O)c1ccc(F)cc1F,1.8%,39.8µM*,-17.3%,-2.1%,-0.8,-6.3
Cc1ccc(SCCC(=O)N2CCC(C(N)=O)CC2)cc1,-4.7%,0.0%,0.6%,3.9%,13.6*,-6.4
COc1ccc2c(c1OC)C(=O)N(c1cccc(C(F)(F)F)c1)C2,7.8%,3.2%,-8.1%,-0.2%,19.9*,103.3*
O=C(c1ccccc1)c1nn(-c2ccc(Cl)cc2)c(=O)cc1C(F)(F)F,0.5%,-3.7%,2.1%,1.7%,12.9*,32.9*
Cc1ccc(-n2c(O)c(C=NCc3ccco3)c(=O)[nH]c2=S)cc1C,10.9%,10µM*,3.6%,?,1.0,-7.4
S=C(NCc1cccs1)Nc1ccc(Br)cc1Cl,-0.5%,-34.7%,3.7%,-3.8%,44.4*,81.3*

# High-throughput results from PubChem.
